Hits are enriched below; roughly 3.3% of the tested compounds scored in any of these assays.
BRCT PPI red: qHTS Assay for Inhibitors of BRCT-Phosphoprotein Interaction (Red Fluorophore); BRCT-phosphopeptide binding, red fluorescence polarization; Potency, µM (top dose mostly 76.9 µM), for the others: top-dose activity change, negative = inhibition, most hits filed as inhibitors; hit rate 0.03% among 75,000; also: % is scaled to controls: 0 for no effect and ±100 for the full control effect
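Fluorescence polarization: 100 nM His-tagged BRCA1 BRCT with 100 nM TAMRA-labelled phospho-BACH1 decapeptide, phosphate buffer pH 7.3 with 150 mM NaCl, DTT, 0.01% Tween 20; 12 min RT. Binding inhibition seen as FP decrease.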
Tau fil binding: qHTS Assay for Tau Filament Binding; Microtubule-associated protein tau (Homo sapiens), P10636; AID 596, 2007; Potency, µM (highest dose often 57.1 µM), inactives show top-dose activity change, negative = inhibition; hit rate 2% among 71,000; recombinant tau filaments, thioflavin S fluorescence, 15 h; filaments grown with octadecylsulfate alongside compound;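 also: potency is read from the fitted curve at half-maximal effect; % is scaled to controls: 0 for no effect and ±100 for the full control effect; actives lower thioflavin S fluorescence by blocking filaments or displacing dye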
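Tau 2 uM in ThS buffer dispensed; compound added; 60 uM ODS added (finals 1 uM tau, 30 uM ODS); 15 h 37 C; fluor ex450/em510.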
DNA Pol III inh: qHTS Assay for Inhibitors of DNA Polymerase III Holoenzyme System; reconstituted DNA polymerase III holoenzyme replication, biochemical; Potency, µM (series often up to 57.1 µM), for inactives: at the top dose activity change, negative = inhibition; hit rate 0.25% among 71,000; AID 603, 2007; also: potency is read from the fitted curve at half-maximal effect; % is scaled to controls: 0 for no effect and ±100 for the full control effect
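Reconstituted *E. coli* holoenzyme (0.35 nM Pol III, 1 nM beta, 154 nM SSB, 2 nM primase) was preincubated with compound for 15 min at RT. Synthesis on 1.4 nM ssM13Gori ran 35 min, then was stopped with PicoGreen/EDTA and read as dsDNA fluorescence.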
15-hLO inh: qHTS Assay for Inhibitors of 15-hLO (15-human lipoxygenase) | purified 15hLO-1, xylenol orange hydroperoxide absorbance | Potency, µM (series often up to 57.1 µM), for the others: top-dose activity change, negative = inhibition, actives largely listed as inhibitors | hit rate 1.4% among 74,000 | AID 887, 2007; also: potency is read from the fitted curve at half-maximal effect; % is scaled to controls: 0 for no effect and ±100 for the full control effect; nearly all actives have a fitted effect of over 55% in size
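Inhibition is scored from a chromogenic endpoint. After 15 min enzyme-compound contact, arachidonic acid (50 uM final) reacts 6 min with 40 nM 15hLO-1 at room temperature, then Fe-XO reagent is added for 30 min and absorbance ratio recorded.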
BRCT inh green: qHTS Assay for Inhibitors of BRCT-Phosphoprotein Interaction (Green Fluorophore); Breast cancer type 1 susceptibility protein (Homo sapiens), P38398; Potency, µM (doses to about 76.9 µM), inactives show top-dose activity change, negative = inhibition, hits mostly inhibitors; BRCA1 BRCT-phosphopeptide binding, green fluorescence polarization; hit rate 0.05% among 75,000;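 also: potency is read from the fitted curve at half-maximal effect; plate controls were peptide without protein for full effect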
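Compounds were incubated for 12 min at room temperature with a complex of 100 nM fluorescein-tagged pBACH1 decapeptide and 250 nM His-tagged BRCT protein. Buffer was phosphate pH 7.3 with EDTA, DTT and Tween 20. Disruption of binding lowers the polarization signal.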
YjeE inh: qHTS Assay for Inhibitors of YjeE. purified YjeE enzyme, qHTS inhibition assay. Potency, µM. hit rate 0.05% among 71,000. AID 605, 2007
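Fluorescence polarization of a BODIPY Texas Red–ADP probe (2 uM) bound to purified YjeE (10 uM) was read after 15 min room-temperature incubation with compounds. Loss of polarization marks inhibitors; ADP serves as titrated control.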
tau ThS displ: Tau ThS binding assay. shares compounds with Tau fil binding. recombinant tau filaments, Thioflavin S fluorescence displacement. Potency, µM. hit rate 40% among 60. AID 911, 2007; calls by dose curve
aSyn ThS bind: Alpha-synuclein ThS binding assay | shares compounds with Tau fil binding | recombinant alpha-synuclein fibrils, ThS fluorescence displacement | Potency, µM | hit rate 40% among 60; calls by dose curve
Abeta ThS displ: Beta amyloid ThS binding assay; Potency, µM; hit rate 50% among 60; Abeta1-42 fibrillization, thioflavin S fluorescence, overnight 37 C; shares compounds with Tau fil binding; calls by dose curve
* = called active by the depositor; i = inactive; ? = inconclusive; · = no result shown; [ ] = dose if it differs, or a comment. Unless noted, calls follow the shape of the dose curve; as a rule, active = well fitted curve in the direction sought with a large enough effect; inconclusive = small, poorly fitted or top-dose-only effect, or another doubt; inactive = no such curve, though single readings can be large; an effect the other way counts as inactive or inconclusive.

SMILES	BRCT PPI red	Tau fil binding	DNA Pol III inh	15-hLO inh	BRCT inh green	YjeE inh	tau ThS displ	aSyn ThS bind	Abeta ThS displ
CCC(C)COC(=O)c1ccc(C(=O)O)cc1 (stereo unspecified)	-3%	-45%	2%	9%	-2%	i	i	i	i
O=C(COc1ccccc1O)Nc1ccccc1Cl	-2%	-41%	-6%	6%	0%	i	i	i	i
CC(=O)OCC1OC(c2ccccc2)C(OC(C)=O)C(OC(C)=O)C1OC(C)=O (stereo unspecified)	-1%	13%	-5%	7%	-1%	i	·	·	·
CCOCCCn1c(=N)c(C(=O)NCc2ccc3c(c2)OCO3)cc2c(=O)n3cccc(C)c3nc21	-3%	0.63µM*	-10%	-8%	-1%	i	9.5µM*	2.2µM*	3µM*
CC(c1ccccc1)C1C(C#N)=C(N)SC(N)=C1C#N (stereo unspecified)	0%	-3%	-10%	-13%	0%	i	·	·	·
CCCCCC1=C2CNC(C)(C(=O)OC)C=C2C(C)C1=O (stereo unspecified)	1%	23%	11%	·	-2%	i	·	·	·
COc1cc(N[C@@H](C)CCCN)c2ncccc2c1	0%[34.4 µM]	5µM*	0%[25.6 µM]	4%[25.6 µM]	0%[34.4 µM]	i	i	i	i
CSCSC1=C(C#N)C(c2ccccc2Cl)C(C(C)=O)=C(C)N1 (stereo unspecified)	0%	36%	-1%	25µM*	-2%	i	·	·	·
CN(C)c1ccc(N/C=C/C(=O)c2ccc(F)cc2)cc1	-1%	3.2µM*	-1%	-23%	34%	i	1.1µM*	6.2µM*	3.4µM*
COc1ccc2c(c1)C(=NO)c1cc(OC)ccc1-2	-1%	4µM*	-2%	-15%	-3%	i	?	?	4.1µM*
NCCC[C@@H](CC(=O)N[C@@H]1CCNC[C@H]1C(=O)N[C@H](CC(=O)N[C@@H](CCC(=O)O)CC(=O)O)Cc1c[nH]c2ccccc12)NC(=O)C[C@H](CO)NC(=O)[C@@H]1CCCC[C@H]1N	·	-4%	-12%	·	·	i	·	·	·
O=C(Nc1ccc2c(c1)OCO2)c1ccc(CN2CCOCC2)cc1	-2%	16µM*	0%	-29%	-2%	i	·	·	·
N=c1n(CCN2CCCC2)c2ccccc2n1CC(O)c1ccco1 (stereo unspecified)	0%	12%	1%	9%	-1%	i	·	·	·
COc1ccc(NC(=O)c2ccco2)c(OC)c1	1%	-2%	-5%	7%	-1%	i	·	·	·
COc1cccc2c1C(=O)c1c(O)c3c(c(O)c1C2=O)C[C@@](O)(C(=O)CO)C[C@H]3O[C@H]1C[C@@H](N)[C@H](O)[C@@H](C)O1.[W]	-11%[15.4 µM]	-26%[11.4 µM]	?	0%[11.4 µM]	9%[15.4 µM]	i	4.2µM*	7.1µM*	2.8µM*
CCOc1ccc(C(C)=O)cc1N1C(=O)C2C3C=CC(C3)C2C1=O (stereo unspecified)	1%	-30%	?	0%	-1%	i	i	i	i

Screening data from PubChem BioAssay.
